PubChem BioAssay (Tox21)
“And” between values parts separate entries of the source, which are not always exact repeats. Identical values can stand only once. A number with no mark means an inactive call. Inconclusive results are not listed. Where a call stands in place of a potency, no number is given. The source made the active and inactive calls. Unless noted, the call rests on the fitted dose curve; in most records, active means well fitted curve in the direction sought with a large enough effect in the repeat runs; inconclusive means weak or mixed curves; inactive means no such curve, though single readings can be large; an effect the other way counts as inactive or inconclusive.

Assays:
[1] = A CellTox Green Cytotoxicity Assay to monitor cytotoxicity in HepG2 cells - 8 hour (AID 1224890); further: nearly all actives have a fitted effect of over 45% in size
Method in brief: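 Read-out is fluorescence of a cyanine dye excluded from live cells that stains DNA of dead HepG2 cells, with signal proportional to cytotoxicity. Plates were read at 0, 8, 16, 24, 32 and 40 h after compound addition.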

[2] = qHTS assay to identify small molecule antagonists of the estrogen receptor alpha (ER-alpha) signaling pathway using the BG1 cell line in the presence of 0.1 nM 17-beta-estradiol - cell viability counter screen (AID 1259241); further: nearly all actives have a fitted effect of over 40% in size
Method in brief: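 The cell line endogenously expresses full-length ER-alpha and carries four EREs driving luciferase. Cells are cultured 5 days hormone-free, treated 22 hr with compounds and 0.1 nM estradiol, then viability is read by fluorescence.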

[3] = qHTS assay to identify small molecule phospholipidosis (PLD) inducers (AID 1259344; active means well fitted curve in the direction sought with a large enough effect; an effect the other way counts as inactive or inconclusive)
Method in brief: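 HepG2 cells on collagen I, attached 4 h at 37 C, were co-treated with compound and LipidTOX Red dye for 24 h at 37 C, then fixed with paraformaldehyde plus Hoechst 33342 and imaged by high-content microscopy for phospholipid accumulation.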

[4] = qHTS assay to identify small molecule HDAC inhibitors (AID 1259364); further: nearly all actives have a fitted effect of over 45% in size; further: potency means the concentration at half of the fitted maximal effect
Method in brief: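 Luminescence from a cell-permeant luminogenic class I/II HDAC substrate reports endogenous deacetylase activity in intact HCT-116 cells treated with compounds for 2 h.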

[5] = qHTS assay to identify small molecule HDAC inhibitors - cell viability counter screen (AID 1259365); further: series mostly up to about 92 µM; nearly all actives have a fitted effect of over 50% in size
Method in brief: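 Viability readout: CellTiter-Glo luminescence. Wild-type HCT-116 cells, 2hr compound treatment following overnight attachment at 37 C.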

[6] = qHTS assay to identify small molecule agonists of the sonic hedgehog signaling (Shh) pathway - cell viability counter screen (AID 1259366); further: nearly all actives have a fitted effect of over 50% in size
Method in brief: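 Viability measured fluorometrically (CellTiter-Fluor, 1hr, 37C) in 3T3 Gli1-Luc reporter cells after 23hr compound exposure within a 24hr incubation at 37C/5% CO2.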

[7] = qHTS assay to identify small molecule antagonists of the sonic hedgehog signaling (Shh) pathway - cell viability counter screen (AID 1259367); further: nearly all actives have a fitted effect of over 55% in size
Method in brief: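 NIH/3T3-derived Gli1-Luc reporter cells (2,000 per well) rested 4 hr at 37 C, then received DMSO compounds plus conditioned medium. After 23 hr of treatment, CellTiter-Fluor was added for 1 hr at 37C and fluorescence read.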

[8] = target: Androgen receptor (Homo sapiens) (UniProt P10275); assay: qHTS assay to identify small molecule antagonists of the androgen receptor (AR) signaling pathway using the MDA cell line in the presence of 0.5 nM R1881 (AID 1259243); further: nearly all actives have a fitted effect of over 50% in size; further: potency means the concentration at half of the fitted maximal effect
Androgen receptor (Homo sapiens), sequence (P10275 whole entry, looked up): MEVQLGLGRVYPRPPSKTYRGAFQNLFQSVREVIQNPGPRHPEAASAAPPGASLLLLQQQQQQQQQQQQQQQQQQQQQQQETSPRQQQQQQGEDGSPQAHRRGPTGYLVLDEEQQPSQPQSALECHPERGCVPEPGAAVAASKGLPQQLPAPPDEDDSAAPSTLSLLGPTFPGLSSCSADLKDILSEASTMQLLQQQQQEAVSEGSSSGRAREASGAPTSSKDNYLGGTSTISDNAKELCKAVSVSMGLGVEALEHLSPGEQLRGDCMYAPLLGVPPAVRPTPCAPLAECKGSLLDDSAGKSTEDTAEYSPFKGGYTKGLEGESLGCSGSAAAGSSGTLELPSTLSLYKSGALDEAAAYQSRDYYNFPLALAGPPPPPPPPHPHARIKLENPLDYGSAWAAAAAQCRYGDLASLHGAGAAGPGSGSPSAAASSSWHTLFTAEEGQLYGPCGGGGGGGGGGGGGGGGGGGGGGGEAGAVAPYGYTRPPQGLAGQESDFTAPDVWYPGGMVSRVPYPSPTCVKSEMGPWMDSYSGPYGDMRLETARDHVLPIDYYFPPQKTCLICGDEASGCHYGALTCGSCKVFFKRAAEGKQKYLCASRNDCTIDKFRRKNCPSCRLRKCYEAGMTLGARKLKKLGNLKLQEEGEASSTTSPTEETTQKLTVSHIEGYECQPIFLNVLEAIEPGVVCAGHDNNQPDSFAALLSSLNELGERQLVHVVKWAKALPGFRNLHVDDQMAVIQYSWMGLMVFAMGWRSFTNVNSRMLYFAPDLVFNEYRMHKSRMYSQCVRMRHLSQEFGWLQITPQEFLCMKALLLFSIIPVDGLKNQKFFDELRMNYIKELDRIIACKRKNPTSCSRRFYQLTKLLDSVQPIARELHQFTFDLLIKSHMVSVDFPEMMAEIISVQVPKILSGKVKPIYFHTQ
Method in brief: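 Luciferase luminescence is the read-out: compounds are tested for suppressing 0.5 nM R1881-driven MMTV reporter activity in MDA-kb2 cells after 16 hr at 37C.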

[9] = target: Estrogen receptor (Homo sapiens) (UniProt P03372); assay: qHTS assay to identify small molecule antagonists of the estrogen receptor alpha (ER-alpha) signaling pathway using the BG1 cell line in the presence of 0.1 nM 17-beta-estradiol (AID 1259244); further: nearly all actives have a fitted effect of over 50% in size
Estrogen receptor (Homo sapiens), sequence (P03372 whole entry, looked up): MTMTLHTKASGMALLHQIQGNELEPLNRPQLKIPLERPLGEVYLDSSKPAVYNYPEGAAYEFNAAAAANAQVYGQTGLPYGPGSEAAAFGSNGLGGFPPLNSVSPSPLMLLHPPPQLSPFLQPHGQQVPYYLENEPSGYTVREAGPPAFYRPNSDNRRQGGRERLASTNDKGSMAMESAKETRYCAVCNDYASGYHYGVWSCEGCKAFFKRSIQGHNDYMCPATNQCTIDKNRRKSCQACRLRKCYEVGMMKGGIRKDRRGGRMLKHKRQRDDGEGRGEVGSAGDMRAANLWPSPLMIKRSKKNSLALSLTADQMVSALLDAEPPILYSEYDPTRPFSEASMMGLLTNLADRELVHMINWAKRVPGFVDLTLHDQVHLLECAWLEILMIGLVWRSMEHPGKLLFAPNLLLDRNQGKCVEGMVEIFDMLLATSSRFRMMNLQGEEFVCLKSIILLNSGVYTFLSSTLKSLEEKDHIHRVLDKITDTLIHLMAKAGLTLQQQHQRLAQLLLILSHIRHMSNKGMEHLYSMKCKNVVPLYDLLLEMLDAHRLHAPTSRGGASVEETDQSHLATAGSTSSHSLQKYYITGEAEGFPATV
Method in brief: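 Cells: VM7Luc4E2, endogenous ER-alpha, 4x ERE-luc stable. Pre-culture 5 d, phenol red-free, charcoal-stripped FBS. Plated 24 h, compound + E2 0.1 nM final, 22 h 37C/5% CO2. Readout ONE-Glo luminescence.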

[10] = qHTS assay to identify small molecule antagonists of the androgen receptor (AR) signaling pathway using the MDA cell line in the presence of 0.5 nM R1881 - cell viability counter screen (AID 1259242); further: nearly all actives have a fitted effect of over 45% in size
Method in brief: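 Counter screen for cytotoxicity run in the same wells as the AR antagonist reporter screen: MDA-kb2 cells were treated 16 hr with test compounds and 0.5 nM R1881, then live-cell protease activity was measured by fluorescence.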

Row | Compound | Potency [1] | outcome [2] | Potency [3] | Potency [4] | outcome [5] | Potency [6] | Potency [7] | Potency [8] | outcome [9] | Potency [10] | PLD induction [3]
1 | NCCc1cnc[nH]1 | inactive | inactive | inactive | inactive | inactive | inactive | inactive |  |  |  | 
2 | ClC(Cl)(Br)Br | inactive | inactive |  | inactive | inactive | inactive | inactive | inactive | inactive |  | 
3 | O=c1[nH]c(=O)n([C@H]2C[C@H](O)[C@@H](CO)O2)cc1I | inactive | inactive | inactive | inactive | inactive | inactive | inactive |  |  |  | 
4 | CC(C)CNCC(C)C | inactive | inactive |  | inactive | inactive | inactive | inactive |  |  | inactive | 
5 | CCOC(=O)c1ccc(C)cc1 | inactive | inactive |  | inactive | inactive | inactive | inactive |  | inactive |  | 
6 | COc1c(N2C[C@@H]3CCCN[C@@H]3C2)c(F)cc2c(=O)c(C(=O)O)cn(C3CC3)c12 | inactive | inactive | inactive | inactive | inactive | inactive | inactive |  | inactive |  | 
7 | CCc1cccc2c(CCO)c[nH]c12 | inactive | inactive |  | inactive | inactive | inactive | inactive |  |  | inactive | 
8 | NS(=O)(=O)c1ccccc1Cl | inactive | inactive |  | inactive | inactive | inactive | inactive |  |  |  | 
9 | C=C[Si](OC(=C)C)(OC(=C)C)OC(=C)C | inactive | inactive |  | inactive | inactive | inactive | inactive |  | inactive |  | 
10 | CCOC(=O)c1c(C)n(C)c2ccc(O)cc12 | inactive |  | inactive | inactive | inactive | inactive | inactive | inactive |  | inactive | 
11 | COC(C)(C)CCCC(C)CC=O (centres undefined) | inactive | inactive |  | inactive | inactive | inactive | inactive |  |  |  | 
12 | N=C(N)c1ccc2cc(OC(=O)c3ccc(N=C(N)N)cc3)ccc2c1 | inactive | inactive | inactive | 59.6 nM (active) | inactive | inactive | inactive |  | inactive |  | 
13 | CC(C)NCCCC1(C(N)=O)c2ccccc2-c2ccccc21 | inactive | inactive |  | inactive | inactive | inactive | inactive |  | inactive |  | 
14 | Nc1c[n+](N2CCOCC2)no1 | inactive | inactive | inactive | inactive | inactive | inactive | inactive |  | inactive |  | 
15 | COC(=O)[C@@H](N)Cc1ccc(O)c(O)c1 | inactive | inactive | inactive | inactive | inactive | inactive | inactive | inactive |  |  | 
16 | CCCCCCCCCCCC | inactive | inactive |  | inactive | inactive | inactive | inactive |  |  |  | 
17 | COc1nc(N)nc2c1ncn2[C@@H]1O[C@H](CO)[C@@H](O)[C@@H]1O | inactive | inactive | inactive | inactive | inactive | inactive | inactive |  |  |  | 
18 | CCN(CC)CCNC(=O)c1cc(S(C)(=O)=O)ccc1OC | inactive |  | inactive | inactive | inactive | inactive | inactive |  | inactive | inactive | 
19 | O=C(CCCN1CCC(O)(c2cccc(C(F)(F)F)c2)CC1)c1ccc(F)cc1 | inactive |  |  | inactive | inactive | inactive | inactive |  |  | inactive | 
20 | C=COCC1CCC(CO)CC1 (centres undefined) | inactive |  |  | inactive | inactive | inactive | inactive |  | inactive | inactive | 
21 | C=CCS(=O)(=O)O | inactive |  |  | inactive | inactive | inactive | inactive |  | inactive |  | 
22 | COC(=O)c1cc(C(=O)OC)cc(S(=O)(=O)O)c1 | inactive |  |  | inactive | inactive | inactive | inactive |  |  |  | 
23 | COCCCOCCCOC | inactive |  |  | inactive | inactive | inactive | inactive |  | inactive |  | 
24 | CC(C)NC(=O)NC(C)C | inactive |  |  | inactive | inactive | inactive | inactive | inactive | inactive |  | 
25 | O=c1cc(-c2ccccc2)oc2ccccc12 |  | inactive |  | 24.3 µM (active) and 17.6 µM (active) | inactive | inactive | inactive | 7.7 µM (active) and 3.83 µM (active) | inactive | inactive | -2.02% [at 3.15 µM]
26 | CCN1CCC[C@H]1CNC(=O)c1c(O)c(Cl)cc(Cl)c1OC | inactive |  | inactive | inactive | inactive | inactive | inactive |  | inactive | inactive | 
27 | CCC=O | inactive |  |  | inactive | inactive | inactive | inactive |  | inactive |  | 
28 | CCC(C)C1CCCCC1=O (centres undefined) | inactive |  |  | inactive | inactive | inactive | inactive |  | inactive |  | 
29 | O=C(O)c1ccccc1OP(=O)(O)O | inactive |  | inactive | inactive | inactive | inactive | inactive |  | inactive | inactive | 
